PubChem BioAssay (NCATS)
Records with an inconclusive call do not appear. Calls of active or inactive are those of the source. Unless noted, calls follow the shape of the dose curve; as a rule, active = well fitted curve in either direction with a large enough effect (not every such curve was filed as active); inconclusive = small, poorly fitted or top-dose-only effect, or another doubt; inactive = flat fitted curve, though single readings scatter.

Columns and labels:
[1] = biological target: Lysosomal acid glucosylceramidase (Homo sapiens) (UniProt P04062); experiment: Glucocerebrosidase-p2 (AID 348; in the data active = potency below about 10 µM; also: potency is read from the fitted curve at half-maximal effect); details: purified GBA, blue fluorogenic substrate, 40 min
Lysosomal acid glucosylceramidase (Homo sapiens), sequence (P04062 whole entry, looked up): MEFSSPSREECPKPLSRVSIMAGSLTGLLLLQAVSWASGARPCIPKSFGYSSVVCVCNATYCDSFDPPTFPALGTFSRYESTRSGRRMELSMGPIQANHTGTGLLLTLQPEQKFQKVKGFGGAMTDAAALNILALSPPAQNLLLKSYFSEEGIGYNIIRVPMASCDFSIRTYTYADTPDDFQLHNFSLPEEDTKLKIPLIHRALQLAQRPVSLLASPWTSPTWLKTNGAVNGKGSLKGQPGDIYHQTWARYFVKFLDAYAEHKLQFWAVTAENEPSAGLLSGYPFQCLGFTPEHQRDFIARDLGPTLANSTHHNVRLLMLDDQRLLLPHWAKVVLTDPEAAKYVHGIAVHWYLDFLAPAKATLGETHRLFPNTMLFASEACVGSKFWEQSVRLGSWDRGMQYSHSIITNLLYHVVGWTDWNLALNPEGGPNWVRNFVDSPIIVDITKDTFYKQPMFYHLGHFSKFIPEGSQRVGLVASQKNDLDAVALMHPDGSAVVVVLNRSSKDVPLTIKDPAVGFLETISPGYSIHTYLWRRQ
Outline: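 Compounds titrated from 0.6 nM upwards against 0.2 nM enzyme in pH 5.9 citric acid/KH2PO4, taurocholate, tween-20; blue fluorogenic substrate 80 uM, 40 min room temperature, stopped and read Ex 365/Em 440 for AC50.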

[2] = AP1 Signaling Pathway (AID 357); details: ME-180 AP-1-bla reporter, EGF-induced, beta-lactamase ratio, 5 h; at 7.69 µM (top of the series) unless noted; also: % is scaled to controls: 0 for no effect and ±100 for the full control effect
Outline: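 ME-180 cells with beta-lactamase reporter under AP-1 response element, stimulated with EC50 EGF; compounds tested in titration series, 5 h at 37 °C. CCF4 substrate added 2.5 h at room temperature; 460/530 nm emission ratio gave %activity and AC50.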

[3] = Stat Signaling Pathway (AID 446); details: ME-180 SIE beta-lactamase reporter, IL-6 stimulated, 5 h; at 7.69 µM (top of the series) unless noted;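 also: ME-180 cervical cancer cells given 40 pM IL-6 alongside compound; SIE-controlled beta-lactamase reporter measured as 460/530 nm FRET emission ratio; % is scaled to controls: 0 for no effect and ±100 for the full control effect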
Outline: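 ME-180 SIE-bla cells; overnight plating; cpd + IL-6 40 pM, 5 h, 37 C; LiveBLAzer 2.5 h RT; 460/530 nm emission ratio. Normalized to 300 pM IL-6 and 125 nM JAK inhibitor controls.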

[4] = biological target: Glucocorticoid receptor (Homo sapiens) (UniProt P04150); experiment: GR-EFC Redistribution (AID 451; calls by dose curve; also: potency is read from the fitted curve at half-maximal effect); details: CHO-K1 GR-EFC translocation, beta-gal luminescence, 2 h
Glucocorticoid receptor (Homo sapiens), sequence (P04150 whole entry, looked up, the tested form may be a part): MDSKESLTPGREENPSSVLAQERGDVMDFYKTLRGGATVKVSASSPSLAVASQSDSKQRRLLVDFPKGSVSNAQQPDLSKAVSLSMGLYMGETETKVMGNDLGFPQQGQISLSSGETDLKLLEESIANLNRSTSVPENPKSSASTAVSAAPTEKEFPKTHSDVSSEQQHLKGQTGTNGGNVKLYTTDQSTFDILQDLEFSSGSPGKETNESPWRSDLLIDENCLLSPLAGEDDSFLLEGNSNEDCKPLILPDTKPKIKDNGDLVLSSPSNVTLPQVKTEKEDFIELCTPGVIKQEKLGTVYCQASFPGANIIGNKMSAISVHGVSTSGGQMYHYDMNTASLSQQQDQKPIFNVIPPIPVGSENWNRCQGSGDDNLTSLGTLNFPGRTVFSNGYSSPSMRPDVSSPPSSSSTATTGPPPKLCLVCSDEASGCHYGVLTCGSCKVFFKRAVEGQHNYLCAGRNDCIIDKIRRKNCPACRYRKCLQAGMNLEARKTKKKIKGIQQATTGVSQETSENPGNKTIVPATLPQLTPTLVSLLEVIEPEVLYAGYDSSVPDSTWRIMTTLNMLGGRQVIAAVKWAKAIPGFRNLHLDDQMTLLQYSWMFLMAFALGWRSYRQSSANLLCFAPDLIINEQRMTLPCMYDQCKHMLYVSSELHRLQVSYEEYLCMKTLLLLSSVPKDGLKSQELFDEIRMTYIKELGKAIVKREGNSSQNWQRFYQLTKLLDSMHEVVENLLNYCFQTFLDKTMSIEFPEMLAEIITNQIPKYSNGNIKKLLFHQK
Outline: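 CHO-K1 cells expressing nuclear EA and GR-ED fragments of b-gal; compounds titrated up to 46 uM final, 2 h at 37 C. GR nuclear translocation read as complemented b-gal luminescence after 1 h RT detection.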

[5] = biological target: Mitogen-activated protein kinase 10 (Mus musculus) (UniProt Q61831); experiment: JNK3 AlphaScreen Assay (AID 530); details: JNK3 lysate, c-Jun phosphorylation; series mostly up to 57.1 µM;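 also: kinase came from lysate of stimulated human HepG2 cells; signal reports phosphorylation of biotinylated GST-cJun 1-79 at Ser73 with 10 µM ATP; % is scaled to controls: 0 for no effect and ±100 for the full control effect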
Outline: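 Pre-activated (IL-1β/TNFα) JNK3 in HepG2 lysates phosphorylates biotin-GST-cJun(1-79), 10 uM ATP; anti-phospho-cJun(Ser73) AlphaScreen read at room temperature, pH 7.6 Tris buffer. Compounds pre-incubated 15 min as titrations.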

[6] = biological target: 3',5'-cyclic-AMP phosphodiesterase 4B (Homo sapiens) (UniProt Q07343); experiment: qHTS Assay for Inhibitors of PDE-IV (AID 607; active = well fitted activation curve with a large enough effect in the main read-out, with a control signal flat, not every such curve was filed as active; also: % of control where 0% means no effect); details: HEK293 ACTOne CNG channel cells, membrane potential fluorescence; series mostly up to 22.9 µM
3',5'-cyclic-AMP phosphodiesterase 4B (Homo sapiens), sequence (Q07343 whole entry, looked up): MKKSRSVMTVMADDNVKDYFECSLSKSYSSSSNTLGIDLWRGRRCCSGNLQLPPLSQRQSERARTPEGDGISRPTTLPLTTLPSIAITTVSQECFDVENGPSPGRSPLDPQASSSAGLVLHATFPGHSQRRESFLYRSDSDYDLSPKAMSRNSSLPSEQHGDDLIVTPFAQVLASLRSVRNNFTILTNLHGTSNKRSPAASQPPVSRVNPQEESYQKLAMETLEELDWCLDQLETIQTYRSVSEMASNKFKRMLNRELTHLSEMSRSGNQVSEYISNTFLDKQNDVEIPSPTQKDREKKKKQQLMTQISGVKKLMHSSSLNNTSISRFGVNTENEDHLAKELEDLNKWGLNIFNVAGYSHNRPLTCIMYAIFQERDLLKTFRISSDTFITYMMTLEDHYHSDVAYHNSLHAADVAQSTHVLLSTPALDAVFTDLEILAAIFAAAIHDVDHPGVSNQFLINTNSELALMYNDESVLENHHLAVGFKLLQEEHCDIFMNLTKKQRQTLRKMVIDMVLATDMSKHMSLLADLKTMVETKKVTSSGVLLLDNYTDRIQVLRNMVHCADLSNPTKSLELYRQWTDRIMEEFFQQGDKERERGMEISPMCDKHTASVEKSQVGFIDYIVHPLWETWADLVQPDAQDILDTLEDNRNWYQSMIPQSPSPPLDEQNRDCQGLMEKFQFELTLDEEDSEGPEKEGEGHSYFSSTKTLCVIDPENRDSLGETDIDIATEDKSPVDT
Outline: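 ACTOne HEK293 cells carry a modified cAMP-gated CNG channel and express endogenous PDE4; plated 1000 cells/well, compounds up to 22.9 uM final. Membrane-potential dye fluorescence (ex 535/em 590) was read; parental cells received 10 uM forskolin + 100 uM RO 20-1724.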

[7] = qHTS Assay for Lipid Storage Modulators (AID 1519; calls by dose curve); details: Drosophila S3 cells, BODIPY lipid droplet/cell ratio, laser cytometry, cells loaded with oleic acid; for activity change, negative = inhibition: at 57.5 µM (top of the series)
Outline: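 Cells seeded at 5,000 per well were treated with compounds over a concentration series and loaded with oleic acid (400 uM, as added). Lipid droplet fluorescence (488 nm excitation, 500-530 nm channel) was read by laser-scanning cytometry and normalized to 20 uM Triacsin C.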

[8] = Primary qHTS for small molecule stabilizers of the endoplasmic reticulum resident proteome: Secreted ER Calcium Modulated Protein (SERCaMP) assay (AID 1508630; active = well fitted curve in the direction sought with a large enough effect; an effect the other way counts as inactive or inconclusive; also: % is scaled to controls: 0 for no effect and ±100 for the full control effect); details: SH-SY5Y GLuc-SERCaMP (Gaussia luciferase released on ER calcium loss) secretion, thapsigargin, luminescence; series mostly up to 38.4 µM
Outline: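 GLuc-SERCaMP-expressing SH-SY5Y cells, pretreated 16 h with compound, are challenged with thapsigargin to empty ER calcium stores; after 4 h, coelenterazine is added directly to the medium and luminescence is imaged.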

[9] = biological target: Cytochrome P450 3A4 (Homo sapiens) (UniProt P08684); experiment: qHTS Assay for Activators of Cytochrome P450 3A4 (AID 885; active = well fitted curve in the direction sought with a large enough effect; an effect the other way counts as inactive or inconclusive; also: nearly all actives have a fitted effect of over 65% in size); details: recombinant CYP3A4, Luciferin-PPXE luminescence, 60 min; series mostly up to 57.1 µM
Cytochrome P450 3A4 (Homo sapiens), sequence (P08684 whole entry, looked up): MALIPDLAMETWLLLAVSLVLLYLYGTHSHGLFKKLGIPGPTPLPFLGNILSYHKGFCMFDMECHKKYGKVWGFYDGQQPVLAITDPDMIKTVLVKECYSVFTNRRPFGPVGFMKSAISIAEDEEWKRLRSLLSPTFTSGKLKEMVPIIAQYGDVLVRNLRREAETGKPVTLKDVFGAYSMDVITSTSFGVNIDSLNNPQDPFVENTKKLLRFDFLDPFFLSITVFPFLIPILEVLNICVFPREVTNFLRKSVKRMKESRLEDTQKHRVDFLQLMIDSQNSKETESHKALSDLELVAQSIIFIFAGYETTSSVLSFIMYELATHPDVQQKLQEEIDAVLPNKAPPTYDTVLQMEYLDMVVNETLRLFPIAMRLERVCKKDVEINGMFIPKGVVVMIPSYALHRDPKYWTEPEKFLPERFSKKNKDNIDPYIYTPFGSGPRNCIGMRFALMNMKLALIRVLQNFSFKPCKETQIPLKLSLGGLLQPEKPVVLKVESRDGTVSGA
Outline: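 20nM CYP3A4 + 25uM Luciferin-PPXE (=KM), 200mM KPO4; cpd 10 min RT; NADPH regen, 60 min RT; stop w/ detection buffer, 20 min; luminescence. Normalized to 57 uM ketoconazole.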

[10] = qHTS Assay for Identification of Small Molecule Agonists for Hypoxia Response Element Signaling Pathway (AID 914; active = well fitted activation curve with a large enough effect in the signal ratio, with a control signal flat, not every such curve was filed as active; the % refers to the signal ratio; also: % of control where 0% means no effect); details: ME-180 (cervical carcinoma) HRE-bla reporter, beta-lactamase ratio, CoCl2, 17 h; activation: stronger effect = higher value
Outline: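 Read-out: CCF4 FRET ratio of 460nm to 530nm emission (excitation 405nm) after 2.5 hours at room temperature, taken from HRE-bla ME-180 cells that had been exposed to compound and EC50 CoCl2 for 17 hours.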

[11] = biological target: Cytochrome P450 1A2 (Homo sapiens) (UniProt P05177); experiment: p450-cyp1a2 (AID 410; calls by dose curve; also: potency is read from the fitted curve at half-maximal effect); details: recombinant CYP1A2, luciferin-ME demethylation, luminescence; series mostly up to 57 µM
Cytochrome P450 1A2 (Homo sapiens), sequence (P05177 whole entry, looked up): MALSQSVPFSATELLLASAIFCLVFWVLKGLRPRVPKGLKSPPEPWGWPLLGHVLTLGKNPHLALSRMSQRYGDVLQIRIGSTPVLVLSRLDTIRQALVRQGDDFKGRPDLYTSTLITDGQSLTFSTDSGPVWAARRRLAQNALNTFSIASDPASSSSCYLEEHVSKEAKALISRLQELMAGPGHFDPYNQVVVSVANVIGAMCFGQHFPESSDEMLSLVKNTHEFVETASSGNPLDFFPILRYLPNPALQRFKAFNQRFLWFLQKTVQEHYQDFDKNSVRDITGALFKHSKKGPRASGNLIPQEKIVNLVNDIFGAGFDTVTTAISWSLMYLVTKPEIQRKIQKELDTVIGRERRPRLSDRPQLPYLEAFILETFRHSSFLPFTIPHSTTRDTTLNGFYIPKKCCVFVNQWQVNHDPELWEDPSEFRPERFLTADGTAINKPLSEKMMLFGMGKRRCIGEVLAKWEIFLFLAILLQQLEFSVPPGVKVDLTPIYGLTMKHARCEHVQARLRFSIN
Outline: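 Luminescent readout of luciferin formed from Luciferin-ME by human CYP1A2; data normalized against complete inhibition by 57 uM furafylline. Enzyme 20nM, substrate 100uM at Km, 100mM KPO4 buffer, 60 min reaction at room temperature.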

[12] = NFAT Signaling Pathway (AID 444); details: Jurkat NFAT-bla M1, carbachol, beta-lactamase ratio, 5 h; at 7.69 µM (top of the series) unless noted
Outline: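 Jurkat cells with NFAT-driven β-lactamase reporter and co-expressed M1 receptor, stimulated with carbachol (final 1 uM, ~EC50), compound titration, 5 h at 37 °C. CCF4 loaded 1 h at RT; 460/530 nm ratio gave %activity and AC50.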

[13] = biological target: Glucocorticoid receptor (Homo sapiens) (UniProt P04150); experiment: GR-GFP Redistribution (AID 450;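 active = compounds whose dose series gives a full or clear partial fitted curve of increased nuclear translocation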; also: potency is read from the fitted curve at half-maximal effect); details: U2OS GR-GFP nuclear translocation, laser cytometry, 2 h
[14] = Confirmation and Secondary Assay for Modulators of Hemoglobin Beta Chain Splicing at IVS2 705 locus (AID 930; active = well fitted curve in the direction sought with a large enough effect; an effect the other way counts as inactive or inconclusive;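 also: HeLa cells stably expressing the EGFP-705 splicing reporter; GFP fluorescence per well restored by corrected splicing of the IVS2-705 intron in EGFP; % of control where 0% means no effect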); details: HeLa EGFP-705 splicing reporter, GFP fluorescence, 48 h; series mostly up to 38.3 µM
Outline: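 HeLa EGFP-705 reporter; 500 cells/well, o/n 37C 5% CO2; cpd 2 d; 488 ex/500-520 em laser scan; total peak GFP intensity/well. Ref: 500 nM […] antisense PNA.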

[15] = biological target: Ubiquitin carboxyl-terminal hydrolase 1 (Homo sapiens) (UniProt O94782); experiment: Inhibitors of USP1/UAF1: Pilot qHTS (AID 504865; active = well fitted curve in the direction sought with a large enough effect; an effect the other way counts as inactive or inconclusive;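 also: rhodamine fluorescence freed from ubiquitin-rhodamine substrate followed over time; top concentration of the series differs between compounds; % is scaled to controls: 0 for no effect and ±100 for the full control effect; nearly all actives have a fitted effect of over 35% in size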); details: purified USP1/UAF1, Ub-rhodamine cleavage fluorescence; series mostly up to 54.9 µM
Ubiquitin carboxyl-terminal hydrolase 1 (Homo sapiens), sequence (O94782 whole entry, looked up): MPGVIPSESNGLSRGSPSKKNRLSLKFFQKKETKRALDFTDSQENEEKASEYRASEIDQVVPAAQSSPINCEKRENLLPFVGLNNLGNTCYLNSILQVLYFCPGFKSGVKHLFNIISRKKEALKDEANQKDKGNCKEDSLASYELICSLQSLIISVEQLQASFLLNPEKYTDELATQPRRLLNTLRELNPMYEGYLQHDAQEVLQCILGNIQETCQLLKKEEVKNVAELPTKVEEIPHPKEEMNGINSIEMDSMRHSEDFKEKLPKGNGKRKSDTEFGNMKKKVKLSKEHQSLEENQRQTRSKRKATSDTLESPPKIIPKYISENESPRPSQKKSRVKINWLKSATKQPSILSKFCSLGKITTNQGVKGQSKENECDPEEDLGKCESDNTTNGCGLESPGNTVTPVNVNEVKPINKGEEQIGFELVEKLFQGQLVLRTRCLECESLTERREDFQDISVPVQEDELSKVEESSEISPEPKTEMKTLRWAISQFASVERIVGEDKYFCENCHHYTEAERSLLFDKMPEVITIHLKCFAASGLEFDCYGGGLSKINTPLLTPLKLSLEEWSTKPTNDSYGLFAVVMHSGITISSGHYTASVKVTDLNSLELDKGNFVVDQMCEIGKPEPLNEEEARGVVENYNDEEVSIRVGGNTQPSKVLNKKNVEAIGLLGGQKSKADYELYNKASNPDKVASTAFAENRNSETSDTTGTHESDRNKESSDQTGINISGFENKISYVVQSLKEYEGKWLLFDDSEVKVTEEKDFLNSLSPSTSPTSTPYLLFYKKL
Outline: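 Deubiquitinase activity followed as kinetic rhodamine fluorescence release from 150 nM Ub-Rho. 1 nM USP1/UAF1 with compound, after 15 min room-temperature preincubation, in HEPES pH 7.8 buffer containing TCEP, EDTA, BSA and Tween-20.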

[16] = measured here: cell count channel max response
[17] = measured here: lipid channel max response

O=C(c1csnn1)N1CCC2(CCN(Cc3cc(C(F)(F)F)cc(C(F)(F)F)c3)CC2)CC1
inactive: Potency [1] > 11.4 µM | activity change, negative = inhibition [2] 11.5% | activity, negative = inhibition [3] 4.05% | Potency [4] > 46 µM | Potency [5] | Potency [6] | activity change, negative = inhibition [7] 1.96% | outcome [8]
11.7%: max response [7, 17]
7.55%: max response [7, 16]

COc1ccccc1CN1CCC2(CC1)CCN(C(=O)c1csnn1)CC2
inactive: Potency [1] > 11.4 µM | activity change, negative = inhibition [2] 0.316% | activity, negative = inhibition [3] -5.49% | Potency [4] > 46 µM | Potency [5] | Potency [6] | Potency [9] | activity change, negative = inhibition [7] 5.71% | outcome [8]
16.4%: max response [7, 16]
24.4%: max response [7, 17]

COc1ccccc1CN1CCC2(CC1)CCN(C(=O)c1cccc(F)c1)CC2
inactive: Potency [1] > 11.4 µM | activity change, negative = inhibition [2] -13% | Potency [4] > 46 µM | Potency [5] | Potency [6] | activation [10] 21.3% | activity change, negative = inhibition [7] 2.42% | outcome [8]
-3.6%: max response [7, 17]
-4.91%: max response [7, 16]

COCC(=O)N1CCC2(CC1)CCN(c1ccncc1)CC2
inactive: Potency [1] > 11.4 µM | activity change, negative = inhibition [2] 7.44% | activity, negative = inhibition [3] 16.3% | Potency [4] > 46 µM | Potency [5] | Potency [6] | activity change, negative = inhibition [7] -1.56% | outcome [8]
-10.2%: max response [7, 17]
-6.96%: max response [7, 16]

COCC(=O)N1CCC2(CCCN(C(c3ccccc3)c3ccccc3)C2)CC1
15.7%: max response [7, 16]
20.6%: max response [7, 17]
inactive: Potency [1] > 11.4 µM | activity change, negative = inhibition [2] -6.37% | activity, negative = inhibition [3] 16.7% | Potency [4] > 46 µM | Potency [6] | activity change, negative = inhibition [7] -0.272% | outcome [8]

O=C(c1ccncc1)N1CCC2(CCCN(c3ccccn3)C2)CC1
19.9%: max response [7, 17]
inactive: Potency [1] > 11.4 µM | activity change, negative = inhibition [2] -11.7% | activity, negative = inhibition [3] 4.12% | Potency [4] > 46 µM | Potency [6] | activity change, negative = inhibition [7] 7.75% | outcome [8]
10.2%: max response [7, 16]

CN(C)Cc1ccccc1-c1ccc2ncnc(N3CCOCC3)c2c1
inactive: Potency [1] > 11.4 µM | activity change, negative = inhibition [12] 2.99% | activity, negative = inhibition [3] 12.4% | Potency [13] > 46 µM | Potency [4] > 46 µM | Potency [5] | Potency [9] | outcome [14] | activity change, negative = inhibition [7] 9.22% | Potency [15] | outcome [8]
17.3%: max response [7, 17]
active: Potency [11] 15.8 µM
6.66%: max response [7, 16]

Cn1cccc1C(=O)N1CCC2(CCCN(C(=O)Nc3cccc(F)c3)C2)CC1
-2.38%: max response [7, 16]
6.22%: max response [7, 17]
inactive: Potency [1] > 11.4 µM | activity change, negative = inhibition [2] -15.3% | Potency [4] > 46 µM | Potency [5] | Potency [6] | Potency [9] | activity change, negative = inhibition [7] 5.97% | outcome [8]
